Where “and” joins values, the source holds several entries; their conditions need not be identical. Equal values may be shown once. In all, about 5,500 compounds went through this assay and about 2,000 (36%) were called active. Inconclusive results (about 18%) are left out. Rule as the data show it: active = normalized growth mostly below about 0.91 (no sharp cut-off); inconclusive = no clear call, values can overlap the other calls; inactive = mostly above about 0.92. Some of the results follow.
Test: chemical genetic growth profiling, strain panel (AID 1159580);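 also: tested at 20 µM; growth read once vehicle control cultures reached saturation at 30 °C; 1 = growth at the plate median or of vehicle wells; lower values mean less growth of the strain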
Conditions: S. cerevisiae deletion strains, growth OD

Measured: normalized growth

Cc1ccc2c(c1)CC[C@H]1CC(=O)CC[C@]21C
inactive: locus YAL013W, strain DEP1, stronger effect = lower value 1.01 | locus YAL021C, strain ccr4, stronger effect = lower value 0.991 | locus YAL026C, strain drs2, stronger effect = lower value 1.01 | locus YAL030W, strain snc1, stronger effect = lower value 1.01 | locus YBL061C, strain skt5, stronger effect = lower value 1 | locus YBR009C, strain hhf1, stronger effect = lower value 1 | locus YBR021W, strain FUR4, stronger effect = lower value 0.971 | locus YBR023C, strain chs3, stronger effect = lower value 0.998 | locus YBR171W, strain sec66, stronger effect = lower value 0.992 | locus YBR229C, strain ROT2, stronger effect = lower value 0.997 | locus YBR231C, strain swc5, stronger effect = lower value 1.01 | locus YBR279W, strain paf1, stronger effect = lower value 1.01 | locus YCL011C, strain gbp2, stronger effect = lower value 0.995 | locus YCL016C, strain dcc1, stronger effect = lower value 1.01 | locus YCL029C, strain bik1, stronger effect = lower value 0.991 | locus YCL069W, strain vba3, stronger effect = lower value 0.995 | locus YCR088W, strain abp1, stronger effect = lower value 0.998 | locus YDL005C, strain med2, stronger effect = lower value 1.01 | locus YDL035C, strain GPR1, stronger effect = lower value 0.973 | locus YDL040C, strain nat1, stronger effect = lower value 1 | locus YDL074C, strain BRE1, stronger effect = lower value 0.971 | locus YDL101C, strain DUN1, stronger effect = lower value 1.01 | locus YDL134C, strain PPH21, stronger effect = lower value 1 | locus YDL185W, strain tfp1, stronger effect = lower value 0.983 | locus YDL192W, strain arf1, stronger effect = lower value 0.974 | locus YDR001C, strain nth1, stronger effect = lower value 0.998 | locus YDR069C, strain doa4, stronger effect = lower value 1.01 | locus YDR101C, strain arx1, stronger effect = lower value 0.97 | locus YDR137W, strain rgp1, stronger effect = lower value 0.956 | locus YDR150W, strain NUM1, stronger effect = lower value 1 | locus YDR159W, strain sac3, stronger effect = lower value 1.01 | locus YDR162C, strain NBP2, stronger effect = lower value 0.974 | locus YDR195W, strain ref2 1.05 | locus YDR297W, strain sur2, stronger effect = lower value 0.991 | locus YDR318W, strain mcm21, stronger effect = lower value 0.972 | locus YDR334W, strain swr1, stronger effect = lower value 1.01 | locus YDR335W, strain msn5, stronger effect = lower value 1 | locus YDR388W, stronger effect = lower value 0.979 | locus YDR392W, strain spt3, stronger effect = lower value 0.983 | locus YDR502C, strain sam2, stronger effect = lower value 0.968 | locus YEL003W, strain gim4, stronger effect = lower value 0.991 | locus YEL037C, strain rad23, stronger effect = lower value 1.01 | locus YEL061C, strain CIN8 (second series), stronger effect = lower value 0.993 | locus YEL061C, strain CIN8, stronger effect = lower value 1 | locus YER015W, strain faa2, stronger effect = lower value 1.01 | locus YER016W, strain bim1, stronger effect = lower value 1 | locus YER110C, stronger effect = lower value 0.966 | locus YER111C, strain swi4, stronger effect = lower value 0.991 | locus YER155C, strain BEM2 (second series), stronger effect = lower value 0.978 | locus YER155C, strain BEM2, stronger effect = lower value 0.997 | locus YER167W, strain BCK2, stronger effect = lower value 0.991 | locus YFR010W, strain ubp6, stronger effect = lower value 1.01 | locus YGL078C, strain dbp3, stronger effect = lower value 0.989 | locus YGL086W, strain mad1, stronger effect = lower value 0.981 | locus YGL167C, strain pmr1, stronger effect = lower value 0.998 | locus YGL173C, strain kem1, stronger effect = lower value 0.982 | locus YGL227W, strain vid30, stronger effect = lower value 1 | locus YGL240W, strain doc1, stronger effect = lower value 0.987 | locus YGL248W, strain PDE1, stronger effect = lower value 0.993 | locus YGL253W, strain hxk2, stronger effect = lower value 1 | locus YGR078C, strain PAC10, stronger effect = lower value 0.982 | locus YGR135W, strain pre9, stronger effect = lower value 0.959 | locus YGR229C, strain SMI1, stronger effect = lower value 1.01 | locus YGR252W, strain gcn5, stronger effect = lower value 0.881 | locus YHR013C, strain ard1, stronger effect = lower value 1.02 | locus YHR027C, strain rpn1, stronger effect = lower value 1.01 | locus YHR030C, strain SLT2, stronger effect = lower value 0.996 and 0.98 | locus YHR079C, strain IRE1 (second series), stronger effect = lower value 0.969 | locus YHR079C, strain IRE1, stronger effect = lower value 0.973 | locus YHR094C, strain hxt1, stronger effect = lower value 0.995 | locus YHR129C, strain ARP1, stronger effect = lower value 0.996 | locus YHR142W, strain chs7, stronger effect = lower value 0.985 | locus YHR200W, strain rpn10, stronger effect = lower value 0.979 | locus YIL066C, strain RNR3, stronger effect = lower value 0.993 | locus YIL073C, strain SPO22, stronger effect = lower value 0.965 | locus YIL125W, strain kgd1, stronger effect = lower value 0.999 | locus YIR030C, strain dcg1, stronger effect = lower value 0.974 | locus YJL092W, strain hpr5, stronger effect = lower value 1 | locus YJL095W, strain BCK1 (second series), stronger effect = lower value 1.01 | locus YJL095W, strain BCK1, stronger effect = lower value 0.967 and 0.983 | locus YJL115W, strain asf1, stronger effect = lower value 1.01 | locus YJL129C, strain trk1, stronger effect = lower value 1 | locus YJL134W, strain LCB3, stronger effect = lower value 0.997 | locus YJL154C, strain vps35, stronger effect = lower value 0.993 | locus YJL164C, strain tpk1, stronger effect = lower value 0.992 | locus YJL166W, strain qcr8, stronger effect = lower value 0.995 | locus YJL168C, strain set2, stronger effect = lower value 0.971 | locus YJL187C, strain SWE1 (second series), stronger effect = lower value 1.01 | locus YJR043C, strain POL32, stronger effect = lower value 0.967 | locus YJR066W, strain TOR1, stronger effect = lower value 0.897 | locus YJR075W, strain HOC1, stronger effect = lower value 1

Reference: PubChem BioAssay AID1159580 (chemical genetic matrix, 2015)
